Compound activity: PubChem, several laboratories
GDH-TPI inh – GDH-TPI coupling enzyme inhibitors, primary screen, artefact control for M. tuberculosis FBA inhibitor project, biochemical, absorbance, full deck; 360,000 tested, 1.2% active; inhibition, % at 4.8 µM; GDH-TPI coupled enzyme counterscreen, NADH absorbance;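 also: 0% = DMSO wells and 100% = wells lacking the enzyme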
CCHFV vOTU inh – CCHFV vOTU protease inhibitors, primary screen, biochemical, Pep-AMC substrate, fluorescence; Crimean-Congo hemorrhagic fever virus L polyprotein viral ovarian tumor (vOTU) protease …; inhibition, % at 11.5 µM; 370,000 tested, 0.55% active; AID 651958, 2012; also: 0% = vehicle wells with enzyme and 100% = no enzyme wells
Mtb FBA inh – Mtb FBA enzyme inhibitors, primary screen, biochemical, fluorescence, strain H37Rv; Fructose-bisphosphate aldolase (Mycobacterium tuberculosis (strain ATCC 25618 / H37Rv)), …; purified M. tuberculosis FBA, fluorescence read-out; inhibition, % at 1 µM; 360,000 tested, 2.3% active; in the data active = inhibition above about 27%;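 also: 0% = vehicle and 100% = reference inhibitor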
Target sequence (P9WQA3 whole entry, looked up): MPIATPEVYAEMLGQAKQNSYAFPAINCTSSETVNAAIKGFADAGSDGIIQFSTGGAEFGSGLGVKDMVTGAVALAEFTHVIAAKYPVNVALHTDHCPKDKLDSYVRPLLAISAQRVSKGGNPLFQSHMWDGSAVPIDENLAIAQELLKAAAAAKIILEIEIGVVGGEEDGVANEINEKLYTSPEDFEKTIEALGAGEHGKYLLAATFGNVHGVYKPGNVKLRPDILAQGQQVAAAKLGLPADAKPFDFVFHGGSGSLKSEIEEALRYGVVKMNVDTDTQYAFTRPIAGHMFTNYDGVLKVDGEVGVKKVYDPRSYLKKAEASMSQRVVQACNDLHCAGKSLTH
BH1578 lux ind – inducers of Vibrio cholerae quorum light production without autoinducers, primary screen, BH1578 luxS cqsA deficient, single point; V. cholerae BH1578 lux reporter, luminescence, 6 h; activation, % at 18.7 µM; AID 588436, 2011; 350,000 tested, 0.16% active; in the data active = activation mostly above about 9.7%, no sharp cut-off
* marks the source's active call; other numbers are inactive results. In the library only some 3.9% were active in any assay of this set; here they are far more common. Rule as the data show it, unless noted: active = inhibition above about 30%; inactive = the rest.

How did CCn1c(SCC(=O)NNC(=O)c2ccccc2)nnc1-c1ccco1 do in these assays?
GDH-TPI inh: -2.5; CCHFV vOTU inh: -6.8; Mtb FBA inh: -1.3; BH1578 lux ind: -0.8

How did CC1CCC(C(C)C)C(=O)/C1=C/c1ccc(N)cc1 (centres undefined) do in these assays?
GDH-TPI inh: 36.4*; CCHFV vOTU inh: 16.6; Mtb FBA inh: -0.4; BH1578 lux ind: inactive

What do the screens show for `C/C(=N\NC(=O)c1ccccc1)c1c(O)n(C2CCCCC2)c(=O)[nH]c1=O`?
GDH-TPI inh: 37.9*; CCHFV vOTU inh: 4.7; Mtb FBA inh: -0.8; BH1578 lux ind: -0.7

What do the screens show for `CCS(=O)(=O)Nc1ccc(-c2nc3cccnc3s2)cc1`?
GDH-TPI inh: 23.9; CCHFV vOTU inh: -242.2; Mtb FBA inh: active; BH1578 lux ind: 0.2

How did O=S(=O)(Nc1ccc(-c2nc3cccnc3s2)cc1)c1ccccc1F do in these assays?
GDH-TPI inh: 62.5*; CCHFV vOTU inh: -370.8; Mtb FBA inh: active; BH1578 lux ind: -0.6

How did CN1CCN(c2ccc(CNC(=O)C3Cc4c(-c5ccc6c(c5)OCO6)ccnc4O3)cc2)CC1 (centres undefined) do in these assays?
GDH-TPI inh: -6.2; CCHFV vOTU inh: 0.0; Mtb FBA inh: 23.1; BH1578 lux ind: -0.5

Results for Cc1c(OC(C)C(=O)NCc2ccccn2)ccc2c3c(c(=O)oc12)CCC3 (centres undefined) ?
GDH-TPI inh: 13.3; CCHFV vOTU inh: -6.7; Mtb FBA inh: 30.0*; BH1578 lux ind: -0.1

What do the screens show for `Cc1ccc(S(=O)(=O)N2CCN(S(=O)(=O)c3ccc(C)cc3)C2)cc1`?
GDH-TPI inh: -9.9; CCHFV vOTU inh: -14.4; Mtb FBA inh: 3.0; BH1578 lux ind: -3.0

What do the screens show for `COCCNC(=O)[C@H](C)[C@H]1C[C@]1(C)[C@H](NC(=O)OCc1ccccc1)c1ccccc1`?
GDH-TPI inh: 2.2; CCHFV vOTU inh: 11.5; Mtb FBA inh: 167.7*; BH1578 lux ind: 0.4

How did CCOC(=O)Cc1csc(NC(=O)/C=C/c2ccco2)n1 do in these assays?
GDH-TPI inh: 74.8*; CCHFV vOTU inh: 17.0; Mtb FBA inh: -2.6; BH1578 lux ind: -0.2

What do the screens show for `COc1ccc(CCNC(=O)Cn2ccc3cc(S(=O)(=O)N4CCCC4)ccc32)cc1OC`?
GDH-TPI inh: -3.5; CCHFV vOTU inh: -3.5; Mtb FBA inh: 1.4; BH1578 lux ind: -5.6

Results for CCC1(C)Cc2ccccc2-c2nc(NCCCO)n(-c3ccccc3)c(=O)c21 (centres undefined) ?
GDH-TPI inh: 12.4; CCHFV vOTU inh: -197.9; Mtb FBA inh: active; BH1578 lux ind: -0.3

Results for COc1ccc(OC)c(C=NNC(=O)c2ccccc2NS(=O)(=O)c2cccs2)c1 ?
GDH-TPI inh: 31.0*; CCHFV vOTU inh: 3.5; Mtb FBA inh: 12.8; BH1578 lux ind: -0.2

How did COc1ccc2c(c1)C1(Nc3ccccc3-c3nc4ccccc4n31)C(=O)N2 (centres undefined) do in these assays?
GDH-TPI inh: 8.1; CCHFV vOTU inh: -5.5; Mtb FBA inh: -0.1; BH1578 lux ind: -0.7

What do the screens show for `COc1c(O)ccc(/C=N\NC(=O)c2ccc3c(c2)OCO3)c1[N+](=O)[O-]`?
GDH-TPI inh: 32.6*; CCHFV vOTU inh: 12.1; Mtb FBA inh: -1.6; BH1578 lux ind: inactive

Results for COc1ccc(C(=O)COc2ccc(F)cc2)c(O)c1 ?
GDH-TPI inh: 5.3; CCHFV vOTU inh: -1.8; Mtb FBA inh: 1.1; BH1578 lux ind: 2.3

Results for COc1ccc2oc3cc(NCCN(C)C)ccc3c(=O)c2c1 ?
CCHFV vOTU inh: -424.6; Mtb FBA inh: active

Results for O=C(/C=C/c1ccco1)Oc1cc(Br)cc(/C=N/NC(=O)c2ccccc2O)c1 ?
GDH-TPI inh: 43.2*; CCHFV vOTU inh: 12.6; Mtb FBA inh: 2.7; BH1578 lux ind: -0.2

Results for C=CCOc1ccc(C2=NO[C@@H]3[C@@H]4C[C@@H]([C@H]5C(=O)N(C)C(=O)[C@@H]45)[C@H]23)cc1 ?
GDH-TPI inh: 8.9; CCHFV vOTU inh: -13.5; Mtb FBA inh: -1.8; BH1578 lux ind: -0.6

Results for O=C(Nc1ccc2nn(-c3ccccc3)nc2c1)c1ccco1 ?
GDH-TPI inh: 32.7*; CCHFV vOTU inh: 3.6; Mtb FBA inh: 15.6; BH1578 lux ind: -0.3

Results for COC(=O)C(C(=O)OC)=C(/C=C/N(C)C)N(C)C ?
GDH-TPI inh: 37.6*; CCHFV vOTU inh: 17.7; Mtb FBA inh: -6.0; BH1578 lux ind: -0.4

What do the screens show for `O=C(N/N=C/c1c(O)n(CCC2=CCCCC2)c(=O)[nH]c1=O)c1ccccc1`?
GDH-TPI inh: 34.0*; CCHFV vOTU inh: 3.3; Mtb FBA inh: 8.6; BH1578 lux ind: inactive

Results for O=C(COC(=O)Cn1nnc(-c2ccccc2)n1)Nc1ccccc1Br ?
GDH-TPI inh: -3.9; CCHFV vOTU inh: 7.7; Mtb FBA inh: -4.0; BH1578 lux ind: inactive

Results for COc1ccccc1/C=N/N1C(=O)c2cccc3cccc(c23)C1=O ?
GDH-TPI inh: 34.1*; CCHFV vOTU inh: -16.3; Mtb FBA inh: 2.6; BH1578 lux ind: -0.2

What do the screens show for `COCCNC(=O)N1[C@H]2CC[C@@H]1C(C(=O)OC)=C(c1ccc(-c3ccccc3)c(F)c1)C2`?
GDH-TPI inh: 2.6; CCHFV vOTU inh: -0.6; Mtb FBA inh: 0.5; BH1578 lux ind: inactive

What do the screens show for `O=C(NCc1ccccn1)c1cc2c(ccc3ccccc32)oc1=O`?
GDH-TPI inh: 16.9; CCHFV vOTU inh: -234.1; Mtb FBA inh: 172.4*; BH1578 lux ind: -0.8

Results for Cc1ccc(C2CC(c3ccccc3)=NN2c2ccc(S(N)(=O)=O)cc2)cc1 (centres undefined) ?
GDH-TPI inh: -2.1; CCHFV vOTU inh: -160.0; Mtb FBA inh: active; BH1578 lux ind: 1.1

Results for C=CCc1cccc2cc(C(=O)NC(C)(C)C)c(=O)oc12 ?
GDH-TPI inh: 2.9; CCHFV vOTU inh: 6.1; Mtb FBA inh: 0.0; BH1578 lux ind: -5.6

Results for O=S(=O)(O)c1ccc(N2N=C(c3ccccc3)CC2c2ccccc2)cc1 (centres undefined) ?
GDH-TPI inh: 18.2; CCHFV vOTU inh: -294.7; Mtb FBA inh: active; BH1578 lux ind: inactive

How did CCCCCCCCN1C(=O)[C@@H](CC(=O)NCc2ccc(C)o2)C[C@@]2(C(=O)OC)C1=C[C@H](COCc1ccccc1)O[C@@H]2C do in these assays?
CCHFV vOTU inh: 12.7

What do the screens show for `CC1(C)Cc2c(c(=S)nc(-c3ccccc3)n2CCN2CCOCC2)CO1`?
GDH-TPI inh: 50.6*; CCHFV vOTU inh: 20.3; Mtb FBA inh: 2.1; BH1578 lux ind: -0.9

How did CCOc1ccc(C(=O)n2cc(C(=O)OC)c3ccccc32)cc1 do in these assays?
GDH-TPI inh: 10.4; CCHFV vOTU inh: -11.2; Mtb FBA inh: 0.7; BH1578 lux ind: -2.1

Results for COc1ccc(Cc2nnc(SCC(=O)N(C)c3ccccc3)o2)cc1 ?
GDH-TPI inh: 0.4; CCHFV vOTU inh: -9.4; Mtb FBA inh: 0.7; BH1578 lux ind: inactive

What do the screens show for `COc1cc(-c2[nH]ncc2CN(C)Cc2nonc2C)cc(OC)c1OC`?
GDH-TPI inh: -0.3; CCHFV vOTU inh: -8.8; Mtb FBA inh: 1.8; BH1578 lux ind: inactive

Results for COc1cc2c(cc1OC)C(c1ccccc1)N(Cc1ccc(S(=O)(=O)NC(=O)c3ccco3)cc1)CC2 (centres undefined) ?
CCHFV vOTU inh: 9.3

What do the screens show for `O=C(N/N=C/c1ccc[nH]1)c1cc(-c2ccc(Cl)cc2)nc2ccccc12`?
GDH-TPI inh: 14.5; CCHFV vOTU inh: 0.0; Mtb FBA inh: 2.2; BH1578 lux ind: -0.7
